The full list was thinned out, with the strongest signals kept by preference.

What all share (assay): glycan array binding signal (z-score within array); higher = stronger binding
Common to all, as to conditions: glycan notation: IUPAC condensed, linker removed

Experiment [1] concerns the target Fuc(a1-2)Gal(b1-3)GalNAc(a1-3)[Fuc(a1-2)]Gal(b1-4)GlcNAc. Put shortly:
(§1)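 Columns mapping to the same glycan were averaged after glycan names were converted to IUPAC-condensed notation. The data come from 3228 arrays in the Consortium for Functional Glycomics database, limited to those with an available protein sequence. Binding is reported as a within-array Z-score averaged across arrays of one protein sequence and across linkers.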

Experiment [2] addresses Fuc(a1-2)Gal(b1-3)GlcNAc(b1-3)Gal(b1-4)Glc. Put shortly: as §1
For experiment [3], the target named is Fuc(a1-2)Gal(b1-3)GlcNAc6S. Put shortly: as §1
In experiment [4] the target is Fuc(a1-2)Gal(b1-4)GlcNAc(b1-2)Man(a1-3)[Fuc(a1-2)Gal(b1-4)GlcNAc(b1-2)Man(a1-6)]Man(b1-4)GlcNAc(b1-4)[Fuc(a1-6)]GlcNAc. The essentials: as §1
The target of experiment [5] is Fuc(a1-2)Gal6S(b1-3)GlcNAc6S. The essentials:
as §1

Experiment [6] deals with Fuc(a1-2)[Gal(a1-3)]Gal(b1-4)GlcNAc(b1-2)Man. The essentials: as §1
Experiment [7] deals with Fuc(a1-2)[GalNAc(a1-3)]Gal(b1-3)GalNAc(a1-3)[Fuc(a1-2)]Gal(b1-4)GlcNAc. Put shortly:
as §1

The target of experiment [8] is Fuc(a1-2)[GalNAc(a1-3)]Gal(b1-3)GlcNAc(b1-2)Man(a1-3)[Fuc(a1-2)[GalNAc(a1-3)]Gal(b1-3)GlcNAc(b1-2)Man(a1-6)]Man(b1-4)GlcNAc(b1-4)GlcNAc. The essentials: as §1
In experiment [9] the target is Fuc(a1-2)[GalNAc(a1-3)]Gal(b1-4)GlcNAc(b1-6)GalNAc. Put shortly:
as §1

In experiment [10] the target is Fuc(a1-3)[Gal(b1-4)]GlcNAc(b1-3)Gal(b1-3)[Fuc(a1-4)]GlcNAc. Put shortly:
as §1

Experiment [11] deals with Fuc(a1-3)[GalNAc(b1-4)]GlcNAc6S. Put shortly: as §1
Experiment [12] concerns the target Gal(a1-3)Gal(b1-3)GlcNAc(b1-6)GalNAc. The essentials:
as §1

The target in experiment [13] is Gal(a1-3)Gal(b1-4)[Fuc(a1-3)]GlcNAc. The essentials: as §1
Experiment [14] addresses Gal(b1-3)GalNAc(b1-4)[Neu5Ac(a2-3)]Gal(b1-4)Glc. Put shortly: as §1
The target of experiment [15] is Gal(b1-3)GlcNAc(b1-3)Gal(b1-4)GlcNAc(b1-6)[Gal(b1-3)GlcNAc(b1-3)]Gal(b1-4)Glc. Put shortly:
as §1

The target of experiment [16] is Gal(b1-3)GlcNAc(b1-3)Gal(b1-4)[Fuc(a1-3)]GlcNAc. The essentials:
as §1

The target of experiment [17] is Gal(b1-4)GlcNAc(b1-2)Man(a1-3)[Gal(b1-4)GlcNAc(b1-2)Man(a1-6)]Man(b1-4)GlcNAc(b1-4)[Fuc(a1-6)]GlcNAc. Put shortly: as §1
Experiment [18] concerns the target Gal(b1-4)GlcNAc(b1-2)[Gal(b1-4)GlcNAc(b1-6)]Man(a1-6)[Gal(b1-4)GlcNAc(b1-2)Man(a1-3)]Man(b1-4)GlcNAc(b1-4)GlcNAc. The essentials:
as §1

In experiment [19] the target is Gal(b1-4)GlcNAc(b1-3)Gal(b1-4)Glc. The essentials: as §1
The target of experiment [20] is Gal(b1-4)GlcNAc(b1-3)Gal(b1-4)GlcNAc(b1-3)Gal(b1-4)GlcNAc(b1-2)Man(a1-3)[Gal(b1-4)GlcNAc(b1-3)Gal(b1-4)GlcNAc(b1-3)Gal(b1-4)GlcNAc(b1-2)Man(a1-6)]Man(b1-4)GlcNAc(b1-4)GlcNAc. Put shortly: as §1
Experiment [21] concerns the target Gal(b1-4)GlcNAc(b1-3)Gal(b1-4)GlcNAc(b1-3)Gal(b1-4)GlcNAc(b1-3)Gal(b1-4)GlcNAc(b1-2)Man(a1-3)[Gal(b1-4)GlcNAc(b1-3)Gal(b1-4)GlcNAc(b1-3)Gal(b1-4)GlcNAc(b1-3)Gal(b1-4)GlcNAc(b1-2)Man(a1-6)]Man(b1-4)GlcNAc(b1-4)GlcNAc. Put shortly: as §1
For experiment [22], the target named is Gal(b1-4)GlcNAc(b1-3)Gal(b1-4)GlcNAc(b1-3)Gal(b1-4)GlcNAc(b1-3)Gal(b1-4)GlcNAc(b1-2)Man(a1-3)[Gal(b1-4)GlcNAc(b1-3)Gal(b1-4)GlcNAc(b1-3)Gal(b1-4)GlcNAc(b1-3)Gal(b1-4)GlcNAc(b1-2)Man(a1-6)]Man(b1-4)GlcNAc(b1-4)[Fuc(a1-6)]GlcNAc. The essentials: as §1
Experiment [23] has as its target Gal(b1-4)GlcNAc(b1-3)Gal(b1-4)GlcNAc(b1-6)[Gal(b1-3)]GalNAc. Put shortly:
as §1

For experiment [24], the target named is Gal(b1-4)GlcNAc(b1-6)GalNAc. The essentials:
as §1

B1: YghJ (Escherichia coli), E3PJ90 (protein)
chain: MNKKFKYKKSLLAAILSATLLAGCDGGGSGSSSDTPPVDSGTGSLPEVKPDPTPNPEPTPEPTPDPEPTPEPIPDPEPTPEPEPEPVPTKTGYLTLGGSQRVTGATCNGESSDGFTFKPGEDVTCVAGNTTIATFNTQSEAARSLRAVEKVSFSLEDAQELAGSDDKKSNAVSLVTSSNSCPANTEQVCLTFSSVIESKRFDSLYKQIDLAPEEFKKLVNEEVENNAATDKAPSTHTSPVVPVTTPGTKPDLNASFVSANAEQFYQYQPTEIILSEGRLVDSQGYGVAGVNYYTNSGRGVTGENGEFSFSWGEAISFGIDTFELGSVRGNKSTIALTELGDEVRGANIDQLIHRYSTTGQNNTRVVPDDVRKVFAEYPNVINEIINLSLSNGATLGEGEQVVNLPNEFIEQFNTGQAKEIDTAICAKTDGCNEARWFSLTTRNVNDGQIQGVINKLWGVDTNYKSVSKFHVFHDSTNFYGSTGNARGQAVVNISNAAFPILMARNDKNYWLAFGEKRAWDKNELAYITEAPSIVRPENVTRETASFNLPFISLGQVGDGKLMVIGNPHYNSILRCPNGYSWNGGVNKDGQCTLNSDPDDMKNFMENVLRYLSNDRWLPDAKSSMTVGTNLETVYFKKHGQVLGNSAPFAFHKDFTGITVKPMTSYGNLNPDEVPLLILNGFEYVTQWGSDPYSIPLRADTSKPKLTQQDVTDLIAYMNKGGSVLIMENVMSNLKEESASGFVRLLDAAGLSMALNKSVVNNDPQGYPDRVRQRRSTPIWVYERYPAVDGKPPYTIDDTTKEVIWKYQQENKPDDKPKLEVASWQEEVEGKQVTQFAFIDEADHKTPESLAAAKQRILDAFPGLEVCKDSDYHYEVNCLEYRPGTDVPVTGGMYVPQYTQLDLSADTAKAMLQAADLGTNIQRLYQHELYFRTNGRQGERLNSVDLERLYQNMSVWLWNETKYRYEEGKEDELGFKTFTEFLNCYTNNAYVGTQCSAELKKSLIDNKMIYGEESSKAGMMNPSYPLNYMEKPLTRLMLGRSWWDLNIKVDVEKYPGVVNTNGETVTQNINLYSAPTKWFAGNMQSTGLWAPAQQEVSIESKSTVPVTVTVALADDLTGREKHEVSLNRPPRVTKTYDLKANDKVTFKVPYGGLIYIKGDSKEVQSADFTFTGVVKAPFYKDGKWQHDLNSPAPLGELESASFVYTTPKKNLNASNYTGGLEQFANDLDTFASSMNDFYGRDSEDGKHRMFTYKNLPGHKHRFANDVQISIGDAHSGYPVMNSSFSPNSTTLPTTPLNDWLIWHEVGHNAAETPLTVPGATEVANNVLALYMQDRYLGKMNRVADDITVAPEYLEESNGQAWARGGAGDRLLMYAQLKEWAEKNFDIKKWYPDGTPLPEFYSEREGMKGWNLFQLMHRKARGDEVSNDKFGGKNYCAESNGNAADTLMLCASWVAQTDLSEFFKKWNPGANAYQLPGASEMSFEGGVSQSAYNTLASLDLPKPEQGPETINQVTEHKMSAE
Regarding B1, the “glycan array binding signal (z-score)” value was -1.47 in experiment [1]; -0.678 in experiment [2]; 2.47 in [3]; -0.129 in [4]; 3.49 in [5]; -1.3 in experiment [6]. The “glycan array binding signal (z-score)” value was -0.92 in [7]; 0.546 in experiment [8]; 0.95 in [9]; 2.74 in [10]; 0.125 in experiment [11]; 0.282 in [12]. Also, the “glycan array binding signal (z-score)” value was -2.21 in experiment [13]; -0.276 in [14]; 1.23 in experiment [15]; 2.4 in [16]; 2.37 in experiment [17]; 0.576 in [18]. The “glycan array binding signal (z-score)” value in experiment [19] was 0.172; in [20] it was 0.559; in experiment [21], -0.172; in [22], 2.84; in experiment [23] it was -0.193; in experiment [24] it was -0.103.

The record behind these values is the supplement of paper PMC8728848.
